According to PubChem BioAssay AID2100 (National Center for Advancing Translational Sciences (NCATS), 2009):
Among all 300,000 compounds or so, about 1,200 (0.4%) were called active. Where a call stands in place of a potency, no number is given. Inconclusive results (about 3%) are left out. Calls come from the whole dose curve; as a rule, active = well fitted inhibition curve with a large enough effect; inconclusive = small, poorly fitted or top-dose-only effect, or another doubt; inactive = no such curve, though single readings can be large or run the other way. Many of the other results were omitted from the sample, so actives are more common in it than they were.

target: Lysosomal alpha-glucosidase (Homo sapiens) (UniProt P10253); assay: qHTS Assay for Inhibitors and Activators of Human alpha-Glucosidase Cleavage of Glycogen; conditions: recombinant GAA, glycogen substrate, Amplex Red glucose oxidase fluorescence; series mostly up to 76.4 µM;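 note: the screen sought inhibitors and activators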
From the text: NIH Chemical Genomics Center [NCGC] NIH Molecular Libraries Probe Production Centers Network [MLPCN] MLPCN Grant: R03 MH084841-01 Assay Submitter (PI): Wei Zheng NCGC Assay Overview: Alpha-glucosidase is responsible for the hydrolysis of terminal, non-reducing 1,4-linked alpha-D-glucose residues, which releases alpha-D-glucose. It is a lysosomal hydrolase that is required for the degradation of a small percentage (1-3%) of cellular glycogen in humans. Deficiency of this enzyme results in glycogen-storage disease type II (GSDII), also referred to as Pompe disease, an autosomal recessive disorder. Structurally normal glycogen is accumulated in the lysosomes and cytoplasm in affected patients, primarily in muscle tissues. Excessive glycogen storage within lysosomes may interrupt normal functioning of other organelles and leads to cellular injury. In turn, this leads to enlargement and dysfunction of the entire organ involved (eg: cardiomyopathy and muscle weakness). It has been reported that the improper folding and trafficking of alpha-glucosidase resulting from genetic mutations may account for a significant number of Pompe patients. […] We optimized this alpha-glucosidase assay in 1536-well plate format for identification of novel small molecule inhibitors or activators with structures other than the sugar analogs in order to develop new pharmacological chaperones. Previous assays of alpha-Glucosidase have utilized a non-natural fluorescent substrate to probe enzyme activity. The present assay measures enzyme activity on glycogen using a coupled-assay system to glucose oxidase.
NCGC Assay Protocol Summary: This is an enzyme assay using glycogen from bovine liver (Sigma catalog #: G0885) as the substrate and recombinant human alpha-glucosidase as the enzyme preparation. Upon hydrolysis of the substrate, the glucose product can be detected using the Amplex Red Glucose Oxidase Assay Kit (Invitrogen catalog #: A22189). The product of this reaction can be read with a fluorescence plate reader with an excitation at 573 nm and an emission at 610 nm. Data were normalized to the controls for basal activity (without enzyme) and 100% activity (with enzyme). The AC50 values were determined from concentration-response data modeled with the standard Hill equation. Assay buffer for enzyme reaction: 50 mM citric acid (titrated with potassium phosphate to pH 5.0), 0.01% Tween-20 (pH 5.0 is an optimal condition for this enzyme assay) Assay buffer for Amplex Red reaction: Tris-HCl, pH 7.5 1536-well assay protocol for the alpha-glucosidase assay: (1) Add 2 ul/well alpha-glucosidase enzyme solution (4 nM final) (2) Add 23 nL compounds in DMSO solution. The final titration was 0.7 nM to 77 uM. (3) Add 1 ul of glycogen substrate solution (30 ug) (4) Incubate at 37 C for 40 min (5) Add 2 ul tris-HCl buffer with Amplex Red reagents (6) Incubate 45 min at room temperature. (7) Detect the assay plate in a ViewLux plate reader (PerkinElmer) with Ex=573 nm and Em=610nm. Keywords: Alpha-glucosidase, Pompe Disease, pharmacological chaperone, chaperone therapy, high throughput screening, alpha-glucosidase inhibitor, MLSMR, MLSCN, NIH Roadmap, qHTS and NCGC
Potency is the fitted concentration of half-maximal effect.

Compound | Potency
Cc1ccc(NC(=O)N(Cc2ccc3c(c2)OCO3)C2CCN(Cc3ccccc3)CC2)cc1F | inactive
Oc1cc2c(cc1CN1CCN(c3ccccc3)CC1)OCO2 | 2000 nM (active)
CC(C)c1ccc(O)c(CN2CCN(c3ccccc3)CC2)c1 | inactive
Fc1ccc(N2CCN(Cc3ccc4c(c3)OCO4)CC2)cc1 | inactive
Cn1cc(/C=C/c2nc3ccccc3c(=O)n2-c2ccccc2)c2ccccc21 | inactive
